# High-throughput results as filed in PubChem.
# Most compounds without a hit are left out; they make up all but 4.8% or so of the library.
# Mot1-301 SUMO = SUMOylation pathway inhibition by Mot1-301 growth rescue; growth rescue, % at 18.8 µM; hit rate 1% among 320,000; S. cerevisiae Mot1-301 growth rescue, ATP luminescence, 38.5C; percent above DMSO median, 100 means doubled;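 active means every valid replicate shows activation above 250% relative to neutral control wells; inactive means the rest, any valid replicate at or below 250%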;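 further: OY570 slx delta 5 strain wells were the positive control but not used for scaling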
# HIF act = HIF pathway transcriptional activation; hit rate 0.32% among 300,000; U2OS HRE-luciferase reporter, luminescence; normalized: DMSO 0%, desferrioxamine 100%; AID 1910; activation, % at 7.5 µM (by protocol);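 active means mean activation of at least 10% of the iron chelator positive control signal, with at least half of replicates also reaching 10%; inconclusive means mean and replicate majority disagree about reaching 10%; inactive means mean and most replicates under 10%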
# AI-2 QS modul = Vibrio harveyi AI-2 quorum sensing modulation; activity change, % at 7.5 µM; Vibrio harveyi JMH597 AI-2 luminescence/OD600 ratio, 9 h; stronger effect = lower value; strain lacks LuxN and CqsS sensors; 0 = neutral-control median; hit rate 0.4% among 300,000; in the data active means activity change below about -75%, passing the limit was not always enough; inconclusive means no clear call, values can overlap the other calls;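 further: luminescence divided by OD600 gain over 9 h not by final OD600 alone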
# ALR H2O2 inh = inhibitors of human sulfhydryl oxidase ALR | purified ALR, DTT oxidation, H2O2 HRP-luminol luminescence | inhibition, % (concentration not given with the values) | hit rate 3.8% among 290,000 | P55789;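 active means mean replicate inhibition above about 79%, with every replicate also reaching it, limit read from the data; inconclusive means only one of the two criteria met; inactive means mean below limit and not every replicate reaching it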
# Target sequence (P55789 whole entry, looked up): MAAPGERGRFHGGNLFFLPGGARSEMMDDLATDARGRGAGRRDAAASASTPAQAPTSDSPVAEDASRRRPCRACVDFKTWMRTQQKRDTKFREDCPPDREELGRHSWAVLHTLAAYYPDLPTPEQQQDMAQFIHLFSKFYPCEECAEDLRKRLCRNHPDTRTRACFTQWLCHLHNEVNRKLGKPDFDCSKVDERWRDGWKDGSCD
# The depositor's hits bear a star; i = inactive; ? = inconclusive; / = no result shown.
SMILES,Mot1-301 SUMO,HIF act,AI-2 QS modul,ALR H2O2 inh
S=C1NC2(CCCCC2)NN1c1ccccc1,364*,-1,22,98*
CN1CCN(CCCN2c3ccccc3Sc3ccc(S(=O)(=O)N(C)C)cc32)CC1,-8,/,/,96*
CCN(CC)S(=O)(=O)c1ccc(F)cc1,4,0,7,-3
CCCC(c1nnnn1CC1CCCO1)N1CCN(c2ccccc2)CC1 (configuration not stated),35,0,5,98*
COc1ccc(NC(=O)CSc2nnc(-c3ccco3)n2C)cc1,-5,0,11,-13
O=C(COc1ccccc1)N1CCN=C1SCc1cccnc1,/,1,18,100*
COC(=O)CSC1=C(C#N)C(c2ccc(C)o2)CC(=O)N1 (configuration not stated),-6,4,5,1
COc1ccc(/C=N/NC(=O)c2[nH]c3ccc(Br)cc3c2-c2ccccc2)c(C(=O)O)c1OC,-8,0,21,/
COc1ccc(C2=CC(=O)CC(c3ccc(OC)cc3)C2)cc1 (configuration not stated),673*,1,14,/
CCN(CC)CCNC(=O)c1cc(Br)c(N)cc1OC,13,/,/,-19
CCCN(C(=O)c1cc(S(=O)(=O)N(C)c2ccc(OCC)cc2)ccc1C)C1CCS(=O)(=O)C1 (configuration not stated),53,/,/,0
Cc1[nH]nc2c1C(=O)CCC2,-7,-1,41,100*
O=C(Nc1ccc(N2CCOCC2)cc1)C1CC(O)CN1S(=O)(=O)c1ccc(Cl)cc1 (configuration not stated),14,1,11,78*
Cc1oc(-c2ccccc2F)nc1CN1CCC(C(=O)NC2CC2)CC1,-27,-1,4,7
O=C1N[C@@H](Cc2cn(S(=O)(=O)c3c(F)c(F)c(F)c(F)c3F)c3ccccc23)C(=O)N[C@H]1Cc1ccccc1,-4,0,18,-1
CCCCN(CCCC)CCNC(=O)c1ccc2nc(-c3ccccc3NC(C)=O)c(=O)[nH]c2c1,561*,-1,15,/
Cc1cccc(NC(=O)c2ccc([N+](=O)[O-])o2)c1C,5,-1,23,-18
C/C(=N\NC(=O)c1cccc(N/N=C(\C)c2ccncc2)c1)c1ccncc1,-3,0,21,99*
CC1CCCC(NC(=O)CSc2nnc(C(F)(F)F)n2C)C1C (configuration not stated),-8,/,/,-4
Cc1ccc(S(=O)(=O)N2CCCC2CNC(=O)C(=O)Nc2ccc(F)cc2)cc1 (configuration not stated),-5,3,17,-3
COc1cc(-c2nc(CN3CCCN(C(=O)c4ccco4)CC3)c(C)o2)ccc1F,-15,0,23,-5
CCCNS(=O)(=O)c1cc(CN2C(=O)c3cccnc3C2=O)ccc1OC,12,1,8,-7
NC(=O)CSc1nc(O)cc(=O)n1-c1ccccc1,18,-1,35,-3
CSCCCNC(=S)Nc1ccc(N2CCOCC2)cc1,2,2,-7,95*
O=[N+]([O-])c1ccc(Cl)c(/C=N/n2c(C3CCCCC3)n[nH]c2=S)c1,/,0,16,99*
SMILES,Mot1-301 SUMO,HIF act,AI-2 QS modul,ALR H2O2 inh
COC(C(=O)N/N=C(\C)c1ccc(O)cc1)c1ccccc1 (configuration not stated),15,0,/,98*
COc1ccccc1CNC(=O)COC(=O)c1cccc(-n2cnnn2)c1,-9,/,/,/
Cc1cccc[n+]1CC(=O)c1ccc(NC(=O)c2ccccc2)cc1,317*,3,12,12
O=C(NC1CCCC1)c1cc(-c2ccccc2O)on1,96,1,17,/
O=C(CSC1=NC2(CCCCC2)N=C1c1ccccc1)Nc1ccc2c(c1)OCCO2,-17,0,18,98*
COc1ccccc1OCC(=O)NNc1c2ccccc2nc2ccccc12,-8,0,/,99*
Cc1oc(-c2ccccc2Cl)nc1CS(=O)CC(=O)NCc1ccc(Cl)cc1 (configuration not stated),9,0,/,99*
Cn1cccc1C(=O)OCC(=O)N1CCN(c2ccccc2)CC1,-14,/,/,98*
CCOC(=O)N1CCC(N2C(=O)c3cc(C(=O)NC4CCCCC4)ccc3C2O)CC1 (configuration not stated),4,/,-5,94*
COC(=O)c1c(NC(=O)CN2CCN(Cc3ccc4c(c3)OCO4)CC2)sc(C)c1C,15,0,1,97*
O=C1NN(c2ccc(Br)cc2)C(=O)/C1=C\c1ccc(O)cc1O,-7,-22,-7,/
COc1ccc(CNC(=O)c2cccc3c2C(=O)N(Cc2cccnc2)C3)cc1,-3,0,8,/
Cc1cc(C)cc(OCCn2nnc3ccccc32)c1,-5,-14,26,0
Cc1ccc(-n2nnnc2CNC(=O)c2ccc3c(c2)OCO3)cc1C,330*,0,16,0
Fc1ccc2c(c1)/C(=N/Nc1ccccn1)CCS2,19,1,16,99*
CC1(C)CC(=O)c2c(O)cc(OCC(=O)N3CCN(c4ccc(F)cc4)CC3)cc2O1,-14,0,11,30
Cn1c(NC(=O)COc2ccccc2)cc(=O)n(C)c1=O,-14,0,9,99*
O=C(COc1ccccc1)Nc1nnc(-c2ccc(Cl)cc2)o1,11,0,-90*,0
O=C(NCCCN1CCOCC1)C1Cc2c(ccc3ccccc23)O1 (configuration not stated),19,1,6,/
NCC(O)CN(c1ccccc1)c1ccccc1 (configuration not stated),380,0,20,99*
O=C(NNc1nc2ccccc2s1)c1ccccc1F,9,1,?,97*
CCc1sc(C(=O)Nc2nc(-c3ccccn3)cs2)cc1C,-16,/,/,3
CCC(=O)Nc1ccc2c(c1)C(=O)N(C)C2=O,i,0,12,-2
Oc1ccc(/C=N/NC(=S)NCc2ccco2)cc1,-2,0,12,99*
COc1ccc(-c2oc3ccccc3c2C#Cc2cncn2C)cc1,-10,/,/,-4
C=CCn1c(N)cc(=O)nc1SCC(=O)NC(C)c1ccccc1 (configuration not stated),-4,0,34,-3
CCCCOC(=O)Nc1ccc(N(C)C)cc1,6,2,-6,99*
COc1ccc(C(c2c(O)nc(SC)n(C)c2=O)c2c(O)nc(SC)n(C)c2=O)cc1O,-21,0,-89*,58
COc1ccc(NC2CCCN(C(=O)CCc3ccncc3)C2)cc1OC (configuration not stated),-6,0,6,95*
COc1ccc(NC(=O)CSc2nnc3ccc(-c4ccccn4)nn23)cc1,80,0,37,-1
